Assay outcomes deposited in PubChem by Broad Institute.
aSyn 5UTR act: Activators via SNCA 5'UTR binding, MLPCN; activity score, % (tested at 7.5 µM), hits read low; 7.1% of 300,000 active; alpha-synuclein 5'UTR reporter, activators screen; in the data active = activity score below about -60%
Large screens that a line does not name were inactive. Not all results are given here.

O=C(Nc1ccc(CN2CCOCC2)cc1)c1ccc(Cl)cc1	aSyn 5UTR act -207
O=C(NCc1ccco1)c1nc2ccccc2s1	aSyn 5UTR act -107.3
CCCOC(=O)Nc1ccc(N2CCCCC2)cc1	aSyn 5UTR act -67
CCOc1ccc(N/C=C/C(=O)c2ccc3ccccc3c2)c([N+](=O)[O-])c1	aSyn 5UTR act -159
Nc1nonc1-n1nnc(C(=O)N/N=C/c2ccc(OCc3ccc(F)cc3)cc2)c1COc1ccccc1	aSyn 5UTR act -122
CC(C)c1ccc(C(=O)N/N=C/c2cccc(Cl)c2Cl)cc1	aSyn 5UTR act -66
CCCNc1c(F)c(F)c2c(C)c3ccccc3nc2c1F	aSyn 5UTR act -80
C/C(=N\NC(=O)COc1ccccc1F)c1cc2ccccc2o1	aSyn 5UTR act -133
CCOC(=O)C1=NN(c2ccc(Cl)cc2)C(=O)C1	aSyn 5UTR act -144
CCS(=O)(=O)N1Cc2ccccc2CC1C(=O)Nc1ccc(F)c(F)c1 (stereo not drawn)	aSyn 5UTR act -88
COc1ccc(C(=O)Nc2ccccc2C(=O)N/N=C/c2ccco2)cc1	aSyn 5UTR act -78.8
C(=C\c1ccncc1)/c1ccccc1	aSyn 5UTR act -73
O=C(Cc1ccccc1)c1ccc2c(c1)OCCO2	aSyn 5UTR act -107.3
O=C(N/N=C/c1ccccc1)c1n[nH]c2c1CCCC2	aSyn 5UTR act -87.5
COc1cc(C(=O)N/N=C(\C)c2ccccn2)cc(OC)c1OC	none
Cn1ccnc1CN1CCCCC1C(=O)Nc1ccc(Oc2cccnc2)cc1 (stereo not drawn)	aSyn 5UTR act -77
COc1ccc(OCc2cc(C(=O)NCC3CCOCC3)no2)c(Cl)c1	aSyn 5UTR act -140
CN(C)Cc1c(O)ccc2cc(-c3nc4ccccc4n3C)c(=O)oc12	aSyn 5UTR act -70
Cc1cccc(NC(=O)Nc2ccccc2)n1	aSyn 5UTR act -76
CCCc1cc(C(=O)Nc2cc(Br)ccc2O)no1	aSyn 5UTR act -144.8
Cc1ccc(/C=C/C(=O)Nc2ncc(C)s2)o1	aSyn 5UTR act -206.7
COC(=O)c1ccc(COc2ccccc2/C=C(\C#N)C(=O)Nc2c(C)cccc2C)cc1	aSyn 5UTR act -82
S=C(NCCc1ccccc1)NCCc1ccccc1	aSyn 5UTR act -215
O=C(Nc1ccccc1C(F)(F)F)c1cc(-c2ccccc2O)on1	aSyn 5UTR act -141
Cc1noc(C)c1-c1nnc(-c2ccc(OC(F)(F)F)cc2)o1	aSyn 5UTR act -68.9
CCCNc1nc(Cl)nc(Nc2ccc(Cl)cc2)n1	aSyn 5UTR act -63
COC(=O)c1nn(-c2ccc3c(c2)OCO3)cc1O	aSyn 5UTR act -86
COc1ccc(-c2cc(C(=O)N3CCCC3)no2)cc1OC	aSyn 5UTR act -123
CCc1cc2c(=O)[nH]c(-c3ccccn3)nc2s1	none
CCOC(=O)CNC(=O)c1sc(NC(=O)c2ccccc2F)nc1C	aSyn 5UTR act -151
O=C(CCS(=O)(=O)c1cccs1)NC1CCCCCC1	aSyn 5UTR act -138.6
CC(C)OC(=O)Cc1nc2sc(-c3ccccc3)cc2c(=O)[nH]1	aSyn 5UTR act -87
O=C(Nc1c(C(=O)Nc2ccc3c(c2)OCCO3)cnn1-c1ccccc1Cl)c1ccco1	aSyn 5UTR act -102.1
Nc1nc(-c2cc3ccccc3o2)cs1	aSyn 5UTR act -132
CCOc1ccc(-c2csc(NNC3=NCCCCC3)n2)cc1	aSyn 5UTR act -88
COc1cccc(-c2nnc(N(C)C(=O)C3CCOC3)s2)c1 (stereo not drawn)	aSyn 5UTR act -71
COC(=O)c1ccsc1NC(=O)c1ccc2c(c1)OCCO2	aSyn 5UTR act -97
Cc1cccc2c1-c1sc(C(=O)Nc3cccnc3)cc1CO2	aSyn 5UTR act -117.8
Cc1cccc(NC(=O)c2onc3c2CCCC3)n1	none
CC1CCN(C(=O)CCc2nnc(-c3ccccc3)o2)CC1	aSyn 5UTR act -106
CCOC(=O)c1c(C)oc2c1c1c(c3ccccc32)OCN(CCCC(=O)O)C1	aSyn 5UTR act -108.3
O=C(CSc1nc2ccccc2[nH]1)c1ccco1	aSyn 5UTR act -127
CC(C)(C)C(=O)O/N=C(\N)COc1cccc(Cl)c1	aSyn 5UTR act -125
CC(C)COc1ccc(C(=O)Nc2ccc(SC(F)F)cc2)cc1	aSyn 5UTR act -90
COC(=O)c1ccccc1NC(=O)c1ccc2c(c1)CC(C)O2 (stereo not drawn)	aSyn 5UTR act -65
CCOC(=O)C1(Cc2cccc(OC)c2)CCCN(C(=O)CNC(C)=O)C1 (stereo not drawn)	aSyn 5UTR act -114.9
CC(=O)c1c(C)[nH]c(C(=O)Nc2ccccc2Cl)c1C	aSyn 5UTR act -63
CCOC(=O)c1nn(-c2ccc3c(c2)OCO3)cc1O	aSyn 5UTR act -144
COc1cccc(-c2cc(C(=O)N3CCCCC3C)no2)c1 (stereo not drawn)	aSyn 5UTR act -162
CCC(=O)Nc1ccc(NC(=O)C23CC4CC(CC(C4)C2)C3)cn1	aSyn 5UTR act -94
COc1ccccc1CC(=O)Nc1nc(-c2ccc(F)c(F)c2)cs1	aSyn 5UTR act -83
Cc1ccc(N=Cc2sccc2C)cc1C	aSyn 5UTR act -111.4
CC(C)n1c(/C=C/c2ccccc2)nc2ccccc21	aSyn 5UTR act -118
O=C(Nc1ccccn1)c1ccc(COc2ccccc2Cl)o1	aSyn 5UTR act -70.9
CCc1nnc(NC(=O)c2sc3nc4c(cc3c2N)CCCCC4)s1	aSyn 5UTR act -138
Cc1ccc2cc(NC(=O)c3ccccc3C)ccc2n1	aSyn 5UTR act -195
COc1cc2c(cc1O)CC[C@@H]1[C@@H]2CC[C@]2(C)[C@@H](O)CC[C@@H]12	none
COc1ccc(/C=C/c2nnc(NC(=O)C(C)(C)C)s2)cc1	aSyn 5UTR act -96
Cc1ccc(O)c(NC(=O)CSc2ccc(Cl)cc2)c1	aSyn 5UTR act -177
c1ccc(-c2csc(-c3ccncc3)n2)cc1	aSyn 5UTR act -74
CC(C)OC(=O)/C(=C/c1ccc2c(c1)c1ccccc1n2C)NC(=O)c1ccccc1	aSyn 5UTR act -146
COc1ccc(CCNC(=O)c2cc(COc3c(C)cccc3C)on2)c(OC)c1	aSyn 5UTR act -91
O=C(NC(=S)Nc1cc([N+](=O)[O-])ccc1Cl)c1ccccc1	aSyn 5UTR act -85
COC(=O)c1ccc(C)c(NC(=O)CN(c2cc(OC)ccc2OC)S(C)(=O)=O)c1	aSyn 5UTR act -88
C/C(=C\c1ccccc1)C(=O)NCCc1ccccc1	aSyn 5UTR act -62
Cc1cc(O)c(NC(=O)c2cccc([N+](=O)[O-])c2)cc1C	aSyn 5UTR act -79
Cc1ccc(-c2nc(N)n(C(=O)c3cccnc3)n2)cc1	aSyn 5UTR act -77
C/C(=N\Nc1ccc(F)cc1F)c1cccs1	aSyn 5UTR act -88
COc1ccc(/C=C/C(=O)c2cc(F)ccc2OC(=O)c2ccccc2OC)cc1OC	none
COc1ccc(C(=O)/C(=C/c2cccs2)c2nc3ccccc3o2)cc1	aSyn 5UTR act -136
CCOc1ccc(C(=O)O/N=C(\N)c2ccccn2)cc1	none
Cc1ccsc1C(=O)Nc1ccc(OCc2ccccc2)cc1	aSyn 5UTR act -191
COc1ccc(/C=C/c2ccc3cccc(O)c3n2)c(OC)c1OC	aSyn 5UTR act -92
Cc1occc1C(=O)NNC(=S)Nc1ccccc1	aSyn 5UTR act -88
Cc1ccc(/C=N/NC(=O)Nc2ccccc2)o1	aSyn 5UTR act -80
CCN(c1ccccc1)c1ncnc2c1cnn2-c1ccccc1	aSyn 5UTR act -150.3
O=C(Nc1nc2ccccc2s1)c1cc2c(s1)-c1ccccc1OC2	aSyn 5UTR act -177
N#C/C(=C/C=C/c1ccccc1)C(=O)Nc1ccccc1	aSyn 5UTR act -109
O=c1[nH]c2ccccc2nc1/C=C/c1ccccc1	aSyn 5UTR act -165
O=C(COc1ccccc1Cl)Nc1cc(Cl)ccc1O	aSyn 5UTR act -185.1
COC(=O)c1c(NC(=O)c2cccs2)sc2c1CCC(C)C2 (stereo not drawn)	aSyn 5UTR act -112.9
O=C1C2C3C=CC(CC3)C2C(=O)N1/N=C/c1c[nH]c2ccccc12 (stereo not drawn)	aSyn 5UTR act -91.7
Cn1nc(/C=C/c2ccccc2)ccc1=O	aSyn 5UTR act -189.7
Oc1ccc(-c2csc(-c3cccnc3)n2)cc1O	aSyn 5UTR act -96
CC(C)(C)c1ccc(C(=O)Nc2ccc(F)cc2)s1	aSyn 5UTR act -140
Cc1cc(/C=C2/C(=O)NN(c3ccccc3)C2=O)c(C)n1-c1cccc(O)c1	aSyn 5UTR act -74.4
